The campaign covered roughly 140,000 compounds. About 860 (0.61%) were called active. This excerpt belongs to a sample that is enriched for actives. Unmarked numbers belong to inactive results. Rule as the data show it: active = inhibition above about 25%; inactive = the rest.

Sequence of E3 ubiquitin-protein ligase RBX1 (Homo sapiens) + Cullin-1 (Homo sapiens) (P62877 whole entry, looked up): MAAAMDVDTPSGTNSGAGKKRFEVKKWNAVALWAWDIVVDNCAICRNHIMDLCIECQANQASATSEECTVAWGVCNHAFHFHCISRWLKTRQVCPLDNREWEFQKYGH
Sequence of E3 ubiquitin-protein ligase RBX1 (Homo sapiens) + Cullin-1 (Homo sapiens) (Q13616 whole entry, looked up): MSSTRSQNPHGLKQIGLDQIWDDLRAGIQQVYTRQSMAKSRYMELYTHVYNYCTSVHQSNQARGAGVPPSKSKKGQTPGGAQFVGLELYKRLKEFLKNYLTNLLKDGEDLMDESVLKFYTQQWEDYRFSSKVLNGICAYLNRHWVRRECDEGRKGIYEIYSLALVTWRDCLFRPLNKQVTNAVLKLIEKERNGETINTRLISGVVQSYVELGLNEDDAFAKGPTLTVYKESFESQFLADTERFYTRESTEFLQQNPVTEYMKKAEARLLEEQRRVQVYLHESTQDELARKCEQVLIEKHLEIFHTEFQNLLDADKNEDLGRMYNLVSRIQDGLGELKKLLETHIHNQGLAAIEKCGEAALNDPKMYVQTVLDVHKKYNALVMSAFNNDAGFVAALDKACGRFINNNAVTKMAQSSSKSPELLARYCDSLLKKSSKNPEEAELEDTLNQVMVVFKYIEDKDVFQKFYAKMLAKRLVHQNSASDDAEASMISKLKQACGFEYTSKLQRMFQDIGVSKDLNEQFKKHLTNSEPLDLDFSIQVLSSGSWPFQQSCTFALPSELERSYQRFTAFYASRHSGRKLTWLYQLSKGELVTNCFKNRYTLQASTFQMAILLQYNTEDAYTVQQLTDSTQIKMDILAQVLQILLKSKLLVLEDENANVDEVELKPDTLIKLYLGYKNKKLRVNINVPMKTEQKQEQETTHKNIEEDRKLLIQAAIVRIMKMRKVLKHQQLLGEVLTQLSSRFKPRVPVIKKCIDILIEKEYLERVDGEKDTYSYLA

This assay addresses E3 ubiquitin-protein ligase RBX1 (Homo sapiens) + Cullin-1 (Homo sapiens) (UniProt P62877+Q13616). The assay can be described thus: blocks human RBX1-Cullin-1 di-ubiquitin formation (AID 1347404). The conditions noted are these: in vitro K48 di-Ub FRET, acceptor:donor ratio, 45 min; at 10 µM; hits give high values.
Usually inhibition stands for the drop in the measured response relative to a control, in per cent. On to `CC1=Nc2nnnn2C(c2ccc(Br)cc2)C1C(=O)Nc1ccccc1` (stereo not drawn), for which the inhibition is 0.6%.
Then `Cc1ccc2nc(CNC(=O)Cn3nnnc3CN3CCC(C)CC3)cn2c1`, with -3.66%.
Regarding `CC(C)(C)NS(=O)(=O)Cc1ccc(Cl)cc1Cl`, the inhibition is 7.68%.
Then `Cc1nc2ccccc2n1/N=C/c1ccccc1`, with 3.45%; and `c1cc2nsnc2cc1CN1CCCC(Nc2ccc3c(c2)OCO3)C1` (stereo not drawn), with 2.61%; and `COC(=O)Nc1ccc(S(=O)(=O)N2CCn3c4c(c5cc(C)ccc53)CCCC42)cc1` (stereo not drawn), with -2.9%.
As for `O=C(Nc1cccc(Cl)c1)C(=S)NCc1ccco1`, the figure is 3.18%; as for `CCOC(=O)C1=C(C)N=c2s/c(=C\c3cccnc3)c(=O)n2C1c1ccc(OC)c(Br)c1` (stereo not drawn), -5.43%.
Then `O=C(O)CSCC(=O)Nc1nccs1`, with -17.6%; and `CCOc1cc(/C=C2/C(=O)NN(c3ccc(CC)cc3)C2=O)c(Br)c(Br)c1O`, with 54.1% (active); and `COc1ccc(C(=O)CC=Nc2ccc(Oc3ccccc3Cl)cc2)cc1OC`, with 11.3%.
As to `CCCOc1ccccc1/C=C1\C(=O)NN(c2cccc(Br)c2)C1=O`, the inhibition is 20%.
As for `Cc1ccc(OC(=O)c2ccc(Br)cc2Br)c(C)c1`, the figure is 5.25%.
`Clc1ccccc1CSc1nnc(-c2ccco2)c(-c2ccco2)n1`: the inhibition is 101% (active).
As for `Cc1ccc(C)c(NC(=O)NC2CCCc3ccccc32)c1` (stereo not drawn), the figure is -5.58%; as for `COc1cc(/C=C(/C)[N+](=O)[O-])c2c(c1Br)CCCO2`, -18%.
In the case of `O=C(O)c1ccccc1C(=O)Nc1ccc(-c2cn3ccsc3n2)cc1`, the inhibition was 10.3%.
Then `Cc1ccc(C2=NC(=O)OC2(C)C)c(C)c1`, with 2.99%; and `Cc1ccc(NC(=O)C(=O)NC(=O)c2n[nH]c3c2CCCC3)cc1`, with 2.41%.
As for `CCC(C1=NN2C(=N)/C(=C\c3ccc(OC(=O)c4ccco4)cc3)C(=O)N=C2S1)c1ccccc1` (stereo not drawn), the inhibition was -6.1%.
Then `COc1cc(C2C3=C(CCCC3=O)OC3=C2C(=O)CCC3)ccc1OCC(=O)Nc1ccccc1`, with -1.19%.
Then `Clc1ccc(C2=CSC3=Nc4cccc5cccc(c45)N23)cc1`, with 86.8% (active).
As for `Cc1ccc(-n2c(C)cc(/C=C3/C(=O)NC(=S)N(c4ccc(Br)cc4)C3=O)c2C)cc1`, the inhibition is -0.744%.
Then `Cc1cccc(-n2c(C)c(C)n3c4c(=O)n(CCCO)c(=O)n(C)c4nc23)c1`, with -0.432%.
For `N=C1/C(=C/c2cccc(OC(=O)c3ccc(Cl)cc3)c2)C(=O)N=C2SC(c3cccs3)=NN12`, the inhibition was 49.6% (active).
As for `Cc1cc(/C=C2/C(=N)N3N=C(c4ccccc4Cl)SC3=NC2=O)c(C)n1-c1ccc(Cl)cc1Cl`, the figure is 2.61%; as for `COc1ccccc1NC(=O)NC1CC(=O)N(CC(C)(C)C)C1` (stereo not drawn), -2.73%.
For `O=C1SC(=Nc2ccccc2)N=C1Cc1cccc(OC(=O)c2ccccc2)c1`, the inhibition is 2.05%.

These data come from PubChem BioAssay AID1347404 (Pan Lab, Icahn School of Medicine at Mount Sinai, 2020).
